Experimental data: PubChem BioAssay (NCATS)
Records with an inconclusive call do not appear. The source made the active and inactive calls. Unless noted, the call rests on the fitted dose curve; in most records, active means well fitted curve in the direction sought with a large enough effect; inconclusive means small, poorly fitted or top-dose-only effect, or another doubt; inactive means no such curve, though single readings can be large; an effect the other way counts as inactive or inconclusive.

Legend:
[1] = Cell Viability - Mesenchymal (AID 546); details: mesenchymal cells viability, qHTS; series mostly up to 91.7 µM;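 further: cells exposed to compound for 40 hours before reading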
Outline: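 Normal human renal glomerulus-derived kidney mesenchymal cells, 1000 per well in complete medium, were treated with compounds for 40 hr at 37 °C. Viability was read as intracellular ATP by CellTiter-Glo luminescence; AC50 values came from Hill-equation fits of qHTS concentration-response data.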

[2] = Cellular Toxicity (caspase-3) HepG2 (AID 654); details: HepG2 caspase-3 activation, luminescence, 0% = DMSO only, 100% = tamoxifen; series mostly up to 92.2 µM;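 further: cells exposed to compound for 16 hours before reading; 0% = DMSO alone and 100% = caspase signal from 100 µM tamoxifen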
Outline: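 qHTS, HepG2, 1500 cells/well, complete medium; cpd 16 h 37 °C; Caspase-Glo 3/7, 20 min RT; lum. Norm: DMSO vs 100 uM tamoxifen; AC50 Hill fit.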

[3] = Cellular Toxicity (caspase-3) Jurkat (AID 655); details: Jurkat caspase-3 activation, luminescence, DMSO = 0%, tamoxifen = 100%; at 92.2 µM (top of the series);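 further: cells exposed to compound for 16 h at 37 °C before reading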
Outline: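 5000 Jurkat cells/well; compound 16 hr, 37 °C; Caspase-Glo 3/7 added, 20 min RT; luminescence read. Norm: DMSO = 0%, tamoxifen 100 uM = 100%. AC50, Hill model.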

[4] = Cellular Toxicity (caspase-3) HUV-EC-C (AID 656); details: HUV-EC-C cells, caspase-3 activation (apoptosis), vehicle = 0, 100 µM tamoxifen = 100%; series mostly up to 92.2 µM
Outline: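 qHTS; HUV-EC-C, 1000 cells/well; 5 hr settle, 16 hr cmpd, 37°C; Caspase-Glo 3/7, 20 min RT; luminescence. Norm: DMSO = 0%, tamoxifen 100 uM = 100%. Hill-fit AC50.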

[5] = Cellular Toxicity (caspase-3) SHSY5Y (AID 657); details: SH-SY5Y caspase-3 activation, DMSO zero, 10 µM staurosporine = 100%; series mostly up to 91.7 µM;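 further: cells exposed to compound for 16 hours at 37 °C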
Outline: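 qHTS, SH-SY5Y, 1500 cells/well, 5 h pre-incubation 37 °C; compound 16 h 37 °C; Caspase-Glo 3/7 1 h RT; luminescence. Norm.: DMSO = 0, 10 uM staurosporine = 100%. Hill fit → AC50.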

[6] = Cellular Toxicity (caspase-3) BJ (AID 658); details: BJ fibroblasts, luminescence, normalized: DMSO 0%, staurosporine 100%; series mostly up to 91.7 µM;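 further: cells exposed to compound for 16 hours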
Outline: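 Luminescent aminoluciferin-substrate cleavage reports caspase 3/7 activity in normal human BJ fibroblasts after 16 hr compound exposure at 37 °C. Normalized to DMSO (basal) and 10 uM staurosporine (100%); AC50 from Hill fit of concentration-response.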

[7] = Cellular Toxicity (caspase-3) MRC-5 (AID 659); details: MRC-5 cells, luminescence, normalized: DMSO 0%, 10 µM staurosporine 100%; series mostly up to 91.7 µM
Outline: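 Luminescence from caspase-cleaved aminoluciferin substrate (Caspase-Glo 3/7, 1 hr RT) reports caspase 3/7 activity in MRC-5 lung fibroblasts after 16 hr compound exposure. Normalized to DMSO basal and 10 uM staurosporine as 100%; AC50 from Hill fits.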

[8] = Cellular Toxicity (caspase-3) Mesangial (AID 660); details: mesangial cells, normalized: DMSO 0%, 100 µM tamoxifen 100%; series mostly up to 91.7 µM;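 further: combined caspase 3 and 7 activity read by Caspase-Glo luminescence; cells exposed to compound for 16 h before the caspase read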
Outline: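 Concentration-response qHTS: compound-induced rise in caspase 3/7 luminescence in human mesangial cells after 16 h, normalized to DMSO and 100 uM tamoxifen controls.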

[9] = Cellular Toxicity (caspase-3) SK-N-SH (AID 661); details: SK-N-SH caspase-3 activation, qHTS, DMSO as zero, staurosporine as full; series mostly up to 91.7 µM;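 further: cells exposed to compound for 16 hours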
Outline: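 Caspase 3/7 activation is measured as a luminescence increase from aminoluciferin released by substrate cleavage in SK-N-SH cells after 16 hr compound treatment; values are AC50 from concentration-response curves.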

[10] = Cellular Toxicity (caspase-3) H-4-II-E (AID 663); details: H-4-II-E rat hepatoma, scaled: DMSO 0%, 100 µM tamoxifen 100%; series mostly up to 92.2 µM;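 further: cells exposed to compound for 16 hr before readout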
Outline: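 Luminescence from caspase-cleaved aminoluciferin substrate, read 20 min after reagent addition, reports caspase 3/7 activation in rat H-4-II-E cells after 16 hr compound exposure. Normalized to DMSO (basal) and 100 uM tamoxifen (100%); AC50 from Hill fits.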

[11] = Cellular Toxicity (caspase-3) Hek293 (AID 664); details: HEK293 caspase-3 activation, DMSO = 0%, 100 µM tamoxifen = 100%; series mostly up to 92.2 µM;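 further: cells exposed to compound for 16 h at 37 °C before readout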
Outline: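 Activation of caspase-3/7 is measured as increased luminescence from cleaved peptide-aminoluciferin substrate in HEK293 cells treated 16 hours at 37 °C. AC50 values come from Hill-equation fits of concentration-response data.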

[12] = Cellular Toxicity (caspase-3) N2a (AID 665); details: N2a cells, luminescence, normalized: DMSO 0%, 10 µM staurosporine 100%; series mostly up to 92.2 µM;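 further: compound exposure lasted 16 h at 37 °C before readout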
Outline: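 Plated mouse neuroblastoma N2a cells received titrated compounds for 16 h in complete medium. Caspase activity was then detected with a peptide-aminoluciferin luminescent reagent.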

[13] = Cellular Toxicity (caspase-3) NIH 3T3 (AID 666); details: NIH 3T3 caspase-3 activation, apoptosis/toxicity, 0% DMSO, 100% is 100 µM tamoxifen; series mostly up to 92.2 µM;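 further: 0% = DMSO basal and 100% = 100 µM tamoxifen stimulation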
Outline: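 Concentration-response qHTS in NIH 3T3 mouse fibroblasts scores caspase-3/7 activation as rising luminescence after 16 hr compound exposure. Signals are scaled between DMSO-only and 100 uM tamoxifen.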

[14] = Cellular Toxicity (caspase-3) Renal Proximal Tubule (AID 667); details: renal proximal tubule cells, primary cells freshly taken from rat, solvent-only wells 0%, staurosporine 100%; series mostly up to 91.7 µM;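 further: cells exposed to compound for 16 hours at 37 °C before detection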
Outline: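 AC50 derived by standard Hill fit of concentration-response data, normalized between DMSO basal and 10 uM staurosporine as 100% stimulation. Cells: primary rat kidney proximal tubule, 16 h treatment at 37 °C.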

[15] = molecular target: Cytochrome P450 3A4 (Homo sapiens) (UniProt P08684); experiment: qHTS Assay for Inhibitors and Substrates of Cytochrome P450 3A4 (AID 884); details: recombinant CYP3A4, Luciferin-PPXE luminescence; series mostly up to 57.1 µM; further: on the % scale 0 is the no-effect control and ±100 the full control effect; nearly all actives have a fitted effect of over 50% in size
Outline: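 20 nM human CYP3A4 with 25 uM Luciferin-PPXE (at KM) in 200 mM KPO4, preincubated 10 min with compound; NADPH regeneration started a 60 min RT reaction. Luciferin detected by luminescence, normalized to 57 uM ketoconazole as full inhibition.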

[16] = molecular target: 3',5'-cyclic-AMP phosphodiesterase 4B (Homo sapiens) (UniProt Q07343); experiment: qHTS Assay for Inhibitors of PDE-IV (AID 607; active means well fitted activation curve with a large enough effect in the main read-out, with a control signal flat, not every such curve was filed as active; further: potency means the concentration at half of the fitted maximal effect); details: HEK293 ACTOne CNG channel cells, membrane potential fluorescence; series mostly up to 22.9 µM
Outline: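 Cell-based read-out of cAMP via a modified cyclic nucleotide-gated channel and membrane potential dye (535/590 nm) in HEK293 cells expressing PDE4 endogenously. Compounds tested up to 22.9 uM final; 100 uM RO 20-1724 reference.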

[17] = molecular target: Cytochrome P450 3A4 (Homo sapiens) (UniProt P08684); experiment: qHTS Assay for Activators of Cytochrome P450 3A4 (AID 885); details: recombinant CYP3A4, Luciferin-PPXE luminescence, 60 min; series mostly up to 57.1 µM; further: nearly all actives have a fitted effect of over 65% in size
Outline: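 Signal was normalized against complete inhibition by 57 uM ketoconazole. The reaction used 20nM CYP3A4 with 25uM Luciferin-PPXE, 10-min compound preincubation and a 60-min NADPH-supported step at RT.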

[18] = molecular target: Cytochrome P450 2D6 (Homo sapiens) (UniProt P10635); experiment: qHTS Assay for Inhibitors and Substrates of Cytochrome P450 2D6 (AID 891); details: recombinant CYP2D6, luciferin-ME EGE luminescence; series mostly up to 57.1 µM;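 further: luciferin methyl ether substrate demethylated by CYP2D6 with NADPH regeneration; on the % scale 0 is the no-effect control and ±100 the full control effect; nearly all actives have a fitted effect of over 60% in size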
Outline: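 Human CYP2D6 (5 nM) with 30 uM Luciferin-ME EGE (at Km) in 100 mM KPO4, compound preincubated 10 min, then NADPH regeneration system for 60 min at room temperature. Luciferin read by luminescence; normalized to 1.43 uM quinidine.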

[19] = molecular target: Guanine nucleotide-binding protein G(i) subunit alpha-1 (Homo sapiens) (UniProt P63096); experiment: qHTS Assay for Inhibitors of RGS12 GoLoco Motif Activity (Green Fluorophore) (AID 879); details: Galphai1/FITC-RGS12 GoLoco peptide, fluorescence polarization; series mostly up to 57.1 µM;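 further: 0% = labeled peptide with Gαi1 and full inhibition = labeled peptide alone without protein; negative values mean loss of peptide binding seen as reduced polarization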
Outline: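 Fluorescence polarization assay: 50 nM Gαi1 with 10 nM FITC-labeled RGS12 GoLoco peptide in 10 mM Tris pH 7.5, 150 mM NaCl, 0.1 mM GDP, 0.05% NP40, 10 min at room temperature with compound.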

[20] = molecular target: Cytochrome P450 2C9 (Homo sapiens) (UniProt P11712); experiment: qHTS Assay for Inhibitors and Substrates of Cytochrome P450 2C9 (AID 883); details: recombinant CYP2C9, luciferin-H luminescence, 60 min; series mostly up to 57.1 µM; further: nearly all actives have a fitted effect of over 60% in size; further: potency means the concentration at half of the fitted maximal effect; on activity change, negative = inhibition: on the % scale 0 is the no-effect control and ±100 the full control effect
Outline: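 A luminogenic readout tracked human CYP2C9 (10nM) converting deoxyluciferin (100uM, at KM) in 25mM KPO4 during 60 min at 37C with regenerated NADPH. Values normalized to 57uM sulphaphenazole as complete inhibition.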

Chain of 3',5'-cyclic-AMP phosphodiesterase 4B (Homo sapiens) (Q07343 whole entry, looked up): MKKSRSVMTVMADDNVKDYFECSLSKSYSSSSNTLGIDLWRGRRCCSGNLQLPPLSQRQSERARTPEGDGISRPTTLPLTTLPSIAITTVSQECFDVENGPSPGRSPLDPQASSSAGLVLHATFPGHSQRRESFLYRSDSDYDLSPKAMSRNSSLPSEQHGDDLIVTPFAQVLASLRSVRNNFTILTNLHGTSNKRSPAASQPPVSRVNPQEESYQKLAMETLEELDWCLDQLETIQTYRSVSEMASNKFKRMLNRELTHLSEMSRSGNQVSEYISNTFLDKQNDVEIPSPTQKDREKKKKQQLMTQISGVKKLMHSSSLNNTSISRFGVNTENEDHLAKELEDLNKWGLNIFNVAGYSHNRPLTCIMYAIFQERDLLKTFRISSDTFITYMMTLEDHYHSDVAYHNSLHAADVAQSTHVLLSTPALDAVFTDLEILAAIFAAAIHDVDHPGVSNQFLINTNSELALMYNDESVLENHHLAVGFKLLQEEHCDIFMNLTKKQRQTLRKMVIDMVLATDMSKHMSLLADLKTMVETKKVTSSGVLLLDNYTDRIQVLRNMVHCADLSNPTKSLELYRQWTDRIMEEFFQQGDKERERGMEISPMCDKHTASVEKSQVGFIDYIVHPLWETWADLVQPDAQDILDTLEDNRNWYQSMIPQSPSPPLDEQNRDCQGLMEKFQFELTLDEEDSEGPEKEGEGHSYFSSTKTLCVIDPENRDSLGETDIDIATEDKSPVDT
Chain of Cytochrome P450 2C9 (Homo sapiens) (P11712 whole entry, looked up): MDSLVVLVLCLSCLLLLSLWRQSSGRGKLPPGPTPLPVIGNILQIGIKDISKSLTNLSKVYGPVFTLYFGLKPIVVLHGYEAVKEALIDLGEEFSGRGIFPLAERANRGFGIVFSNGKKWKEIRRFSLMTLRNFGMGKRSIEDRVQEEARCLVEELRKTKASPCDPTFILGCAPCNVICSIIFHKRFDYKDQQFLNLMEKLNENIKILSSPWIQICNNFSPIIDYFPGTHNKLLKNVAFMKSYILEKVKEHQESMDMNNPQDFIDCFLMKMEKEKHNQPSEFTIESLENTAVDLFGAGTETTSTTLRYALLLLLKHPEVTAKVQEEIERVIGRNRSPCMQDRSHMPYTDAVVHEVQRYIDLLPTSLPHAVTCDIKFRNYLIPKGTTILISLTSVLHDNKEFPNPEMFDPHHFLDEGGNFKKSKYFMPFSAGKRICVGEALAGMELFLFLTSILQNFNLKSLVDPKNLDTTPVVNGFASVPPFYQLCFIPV
Chain of Cytochrome P450 3A4 (Homo sapiens) (P08684 whole entry, looked up): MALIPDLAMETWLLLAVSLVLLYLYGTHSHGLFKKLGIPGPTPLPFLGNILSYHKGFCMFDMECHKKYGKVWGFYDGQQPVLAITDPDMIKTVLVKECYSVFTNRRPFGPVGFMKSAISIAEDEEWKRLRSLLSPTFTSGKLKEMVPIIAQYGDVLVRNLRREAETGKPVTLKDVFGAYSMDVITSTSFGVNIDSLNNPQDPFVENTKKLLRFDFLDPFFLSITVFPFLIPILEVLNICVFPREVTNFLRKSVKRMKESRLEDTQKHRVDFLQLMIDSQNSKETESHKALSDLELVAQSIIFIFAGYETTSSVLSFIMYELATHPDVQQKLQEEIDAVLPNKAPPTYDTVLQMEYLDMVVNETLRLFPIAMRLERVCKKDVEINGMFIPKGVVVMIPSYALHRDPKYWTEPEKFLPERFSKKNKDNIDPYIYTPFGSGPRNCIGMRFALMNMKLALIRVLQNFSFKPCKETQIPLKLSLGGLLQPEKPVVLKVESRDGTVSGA
Chain of Cytochrome P450 2D6 (Homo sapiens) (P10635 whole entry, looked up): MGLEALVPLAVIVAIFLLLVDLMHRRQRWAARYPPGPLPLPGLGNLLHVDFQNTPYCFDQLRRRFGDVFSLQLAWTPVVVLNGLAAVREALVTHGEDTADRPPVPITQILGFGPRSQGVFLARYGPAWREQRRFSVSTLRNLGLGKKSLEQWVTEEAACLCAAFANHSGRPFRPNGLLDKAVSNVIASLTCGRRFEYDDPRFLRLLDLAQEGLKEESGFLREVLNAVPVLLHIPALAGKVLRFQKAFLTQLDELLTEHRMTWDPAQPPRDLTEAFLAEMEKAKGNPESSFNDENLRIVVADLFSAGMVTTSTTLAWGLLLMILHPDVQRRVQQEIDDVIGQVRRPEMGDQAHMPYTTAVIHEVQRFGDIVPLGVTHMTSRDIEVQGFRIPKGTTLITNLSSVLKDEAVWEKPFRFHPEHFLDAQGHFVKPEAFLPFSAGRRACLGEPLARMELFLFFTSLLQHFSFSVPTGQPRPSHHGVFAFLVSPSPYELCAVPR
Chain of Guanine nucleotide-binding protein G(i) subunit alpha-1 (Homo sapiens) (P63096 whole entry, looked up): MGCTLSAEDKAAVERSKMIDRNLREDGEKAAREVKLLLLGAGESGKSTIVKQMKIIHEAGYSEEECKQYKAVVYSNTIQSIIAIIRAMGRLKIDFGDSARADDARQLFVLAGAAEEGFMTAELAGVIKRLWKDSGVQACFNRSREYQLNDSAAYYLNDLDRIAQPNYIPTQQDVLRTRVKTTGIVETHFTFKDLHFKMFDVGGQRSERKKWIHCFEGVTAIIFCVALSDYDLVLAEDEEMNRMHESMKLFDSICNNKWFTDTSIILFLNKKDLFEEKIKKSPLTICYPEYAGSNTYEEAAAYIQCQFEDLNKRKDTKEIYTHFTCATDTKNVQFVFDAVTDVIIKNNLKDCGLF

CN(C)Cc1ccccc1
inactive: outcome [1] | outcome [2] | caspase-3 activation [3] 0.691% | outcome [4] | outcome [5] | outcome [6] | outcome [7] | outcome [8] | outcome [9] | outcome [10] | outcome [11] | outcome [12] | outcome [13] | outcome [14] | outcome [15]

COc1cc(C[C@H]2C(=O)OC[C@@H]2Cc2ccc(OC)c(OC)c2)ccc1O
active: Potency [16] 3.79 µM

C=Cc1ccccc1
inactive: outcome [1] | outcome [2] | caspase-3 activation [3] -0.459% | outcome [4] | outcome [5] | outcome [6] | outcome [7] | outcome [8] | outcome [9] | outcome [10] | outcome [11] | outcome [12] | outcome [13] | outcome [14] | outcome [15]

CN(C)CCCn1cc(C2=C(c3c[nH]c4ccccc34)C(=O)NC2=O)c2ccccc21
inactive: outcome [17]

COc1ccc2[nH]c(=O)c3c(c2c1)OC(C)(C)C=C3
inactive: Potency [16] | outcome [15] | outcome [18]

NCCCC(=O)O
inactive: Potency [16] | outcome [19] | Potency [20] | outcome [15] | outcome [18]

O=C(O)c1cc2ccccc2c(Cc2c(O)c(C(=O)O)cc3ccccc23)c1O
inactive: Potency [16] | activity change, negative = inhibition [20] -15.3% [at 11.4 µM] | activity change, negative = inhibition [18] 6.29% [at 11.4 µM]

CCCCCCCCCCCCCCCC(=O)OC/C=C(C)/C=C/C=C(C)/C=C/C1=C(C)CCCC1(C)C
inactive: outcome [15]

C1CNCCN1
inactive: outcome [15]

COC(C)=O
inactive: outcome [1] | outcome [2] | caspase-3 activation [3] -0.555% | outcome [4] | outcome [5] | outcome [6] | outcome [7] | outcome [8] | outcome [9] | outcome [10] | outcome [11] | outcome [12] | outcome [13] | outcome [14] | outcome [15]

CCCCCCCCCC(=O)O
inactive: outcome [1] | outcome [2] | caspase-3 activation [3] -4.13% | outcome [4] | outcome [5] | outcome [6] | outcome [7] | outcome [8] | outcome [9] | outcome [10] | outcome [11] | outcome [12] | outcome [13] | outcome [14] | outcome [15]

CC(=O)C1=C(O)C=C2Oc3c(C(C)=O)c(O)c(C)c(O)c3[C@]2(C)C1=O
inactive: Potency [16] | outcome [17] | outcome [18]
active: Potency [20] 6.3 nM

CN[C@H]1CC[C@@H](c2ccc(Cl)c(Cl)c2)c2ccccc21
inactive: outcome [17]

Cc1ccc(OC[C@H](O)[C@H](C)NC(C)C)c2c1CCC2
inactive: Potency [16] | outcome [19] | outcome [17]

COC1=CC(=O)C[C@@H](C)[C@@]12Oc1c(Cl)c(OC)cc(OC)c1C2=O
inactive: Potency [20] | outcome [18]

O=C(O)CC(O)(CC(=O)O)C(=O)O
active: caspase-3 activation [3] 101%
inactive: outcome [1] | outcome [2] | outcome [4] | outcome [5] | outcome [6] | outcome [7] | outcome [8] | outcome [9] | outcome [10] | outcome [11] | outcome [12] | outcome [13] | outcome [14] | outcome [15]
